Screening results from PubChem BioAssay.
An excerpt weighted towards active compounds, which were near 2.4% of everything screened.
D2 PAM-1: human D2 receptor positive allosteric modulation; P14416; DiscoveRx D2 beta-arrestin cells, luminescence, 90 min; 100% = 57 uM dopamine signal; potentiation, % (no concentration beside the values); 360,000 compounds, 0.23% hits; AID 624464; in the data active = potentiation above about 50%; inconclusive = mostly about 30% to 49%
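PathHunter D2 cells, attached overnight at 37 deg C, received compound in DMSO plus dopamine at EC20 (50 nM final) for 90 min at 37 deg C. Beta-arrestin recruitment was read as luminescence after 1 h with detection reagent at ambient temperature.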
D2 antag: D2 dopamine receptor (human) antagonism | AID 485344 | P14416 | inhibition, % at 10 µM | HEK293 TREx D2 cells, calcium flux, dopamine EC80 | 340,000 compounds, 2% hits; in the data active = inhibition above about 30%; inactive = below that, where a call was filed
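Antagonism is scored as inhibition of an EC80 dopamine-evoked calcium signal in a force-coupled, tetracycline-inducible HEK293 T-REx D2 line, with compound present 180 s before agonist.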
D2 ag-1: activates the human D2 dopamine receptor. P14416. DiscoveRx PathHunter D2 beta-arrestin, luminescence, 90 min; 100% = 57 uM dopamine signal. activation, % (concentration not given with the values). 360,000 compounds, 0.084% hits. AID 624465; in the data active = activation above about 40%; inconclusive = between about 15% and that limit
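DiscoveRx PathHunter D2 beta-arrestin cells (2,100/well) attached overnight, then compound-stimulated 90 min at 37 C in HBSS/10 mM HEPES/0.1% Tween-20 buffer; beta-galactosidase complementation read by luminescence after 1 h at ambient temperature. Dopamine 57 uM final (EC100) as control.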
D2 ag-2: activates the human D2 dopamine receptor; P14416; HEK293 T-REx D2 cells, calcium flux agonist mode; activation, % at 2 µM; 340,000 compounds, 0.53% hits;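 active = activation over 3 SD above normal in the single-dose calcium agonist read, cut at about 30% in these data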
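In this primary screen, compounds producing a positive calcium signal within 180 s of addition to tetracycline-induced, force-coupled HEK293 Trex D2 cells are flagged; cells are dye-loaded with a no-wash calcium kit beforehand.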
D2 PAM-2: D2 dopamine receptor (human) potentiation; HEK293 T-REx D2, calcium flux, EC20 dopamine potentiation; P14416; potentiation, % at 10 µM; 340,000 compounds, 0.34% hits;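 active = potentiation over 3 SD above the plate norm, cut at about 30% in these data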
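Calcium flux readout, no-wash dye, 1 read/s. Inducible HEK293 Trex D2 line, overnight 30 C. Compound alone 180 s (agonist flags), then EC20 dopamine, another 180 s to score potentiation.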
D3 arrestin ag: confirmation of human D3 dopamine receptor agonists, beta-arrestin. shares compounds with D2 ag-2. DiscoveRx D3 beta-arrestin cells, luminescence, 90 min. Potency, µM (series often up to 76.9 µM), most hits filed as activators. 2,300 compounds, 4% hits; note: nearly all actives have a fitted effect of over 70% in size
Target sequence (P35462 whole entry, looked up): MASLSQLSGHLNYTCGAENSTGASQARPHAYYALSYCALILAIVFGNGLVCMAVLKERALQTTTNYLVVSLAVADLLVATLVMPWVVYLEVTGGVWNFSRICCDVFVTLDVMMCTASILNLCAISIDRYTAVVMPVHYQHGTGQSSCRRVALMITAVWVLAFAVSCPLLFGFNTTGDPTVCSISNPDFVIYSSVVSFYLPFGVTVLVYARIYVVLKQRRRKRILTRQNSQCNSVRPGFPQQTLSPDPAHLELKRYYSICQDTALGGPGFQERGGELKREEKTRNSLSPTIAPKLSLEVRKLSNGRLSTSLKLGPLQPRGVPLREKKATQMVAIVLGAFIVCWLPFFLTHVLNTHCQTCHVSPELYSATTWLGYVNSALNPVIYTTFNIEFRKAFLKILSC
D2 ag-3: activates human D2 dopamine receptor in D3 counterscreen | shares compounds with D2 ag-2 | DiscoveRx PathHunter D2 beta-arrestin, luminescence, 90 min; response scale: percent relative to full dopamine signal | Potency, µM (top dose mostly 76.9 µM), hits mostly activators | 2,300 compounds, 5.9% hits; note: nearly all actives have a fitted effect of over 70% in size
Of the large screens only hits and unclear results are named; the others gave an inactive call (follow-up assays come after a bar, where shown). Unless noted, calls come from the whole dose curve; as a rule, active = well fitted activation curve with a large enough effect; inconclusive = small, poorly fitted or top-dose-only effect; inactive = flat fitted curve, though single readings scatter.

CCOC(=O)C1CCN(Cc2cccc(Oc3ccc(Cl)cc3)c2)CC1	D2 antag 72, D2 ag-1 inconclusive, D2 ag-2 62 | D3 arrestin ag inconclusive | D2 ag-3 40µM
O=C(Nc1cccc(-c2nc3ncccc3o2)c1)c1ccc(-c2cccc(Cl)c2Cl)o1	none (no result: D2 PAM-1, D2 antag, D2 ag-1)
COc1ccc(NC(=O)c2cc(C3CCCCN3S(=O)(=O)c3cccs3)on2)c(C)c1 (centres undefined)	none (no result: D2 antag, D2 ag-2, D2 PAM-2)
CN=c1scc(-c2ccc(F)cc2)n1/N=C/c1ccc(O)c(O)c1	D2 PAM-1 inconclusive, D2 antag 76, D2 ag-1 103, D2 ag-2 32 (no result: D2 PAM-2) | D3 arrestin ag 13µM | D2 ag-3 32µM
CC(C)c1cc(-c2nc(-c3ccccc3)no2)n[nH]1	none (no result: D2 PAM-1, D2 antag, D2 ag-1)
O=C(C1CCN(c2ncnc3c2nc2n3CCCCC2)CC1)N1CCN(c2ccccc2F)CC1	none | D3 arrestin ag inconclusive | D2 ag-3 inactive
O=C(CCN1CCN(c2ccccn2)CC1)Nc1ccc(F)cc1	D2 antag 67.4, D2 ag-2 69.3 | D3 arrestin ag inconclusive | D2 ag-3 inactive
CC(/C=C/c1ccccc1)=N\NC(=S)NC(C)C	D2 ag-2 31.2 | D3 arrestin ag inactive | D2 ag-3 inactive
Cc1ccc(S(=O)(=O)N2CCOCC2)cc1NC(=O)CNCc1cccnc1	D2 PAM-1 63, D2 antag 60, D2 ag-1 48, D2 ag-2 77 | D3 arrestin ag 3.5µM | D2 ag-3 35µM
CCC/C(=C1/c2ccccc2C(=O)N1c1ccccc1)c1ccc2c(c1)OCO2	none | D3 arrestin ag inactive | D2 ag-3 inactive
Fc1ccc(Nc2ncnc3onc(-c4ccc(Cl)cc4)c23)cc1Cl	none (no result: D2 PAM-1, D2 antag, D2 ag-1)
Cc1cc(NC(=O)c2ccccc2F)on1	D2 ag-2 68 | D3 arrestin ag inactive | D2 ag-3 inactive
Cc1cc(C)c(C)c(OCC(O)CN2CCN(c3ccccn3)CC2)c1 (centres undefined)	D2 antag 91.6, D2 ag-1 48.0, D2 ag-2 66.3 | D3 arrestin ag 3.98µM | D2 ag-3 3.98µM
CC(NC(=O)C(=O)N1CCOCC1)C(c1cccs1)N1CCN(c2ccccc2)CC1 (centres undefined)	D2 ag-2 44.3 | D3 arrestin ag inactive | D2 ag-3 inactive
c1ccc(SCCN2CCN(c3ccccc3)CC2)cc1	D2 antag 60.1 | D3 arrestin ag inactive | D2 ag-3 inactive
COc1ccc(NC(=O)CCCN2C(=O)CCn3nc(-c4cn(C)c5ccccc45)cc32)cc1	none (no result: D2 PAM-1, D2 antag, D2 ag-1)
CC(C)C(C(=O)Nc1ccc(N2CCOCC2)cc1)N1C(=O)c2ccccc2C1=O (centres undefined)	none | D3 arrestin ag inactive | D2 ag-3 inactive
CCN(CC)S(=O)(=O)c1cccc(C(=O)N/N=C2\CC(=O)CC(C)(C)C2)c1	none | D3 arrestin ag inactive | D2 ag-3 inactive
COC(=O)C1CCN(Cc2cc(=O)oc3cc(C)c(Cl)cc23)CC1	D2 ag-1 inconclusive, D2 ag-2 31 | D3 arrestin ag 3.2µM | D2 ag-3 inactive
CC(C)N1CCN(Cc2cccs2)CC1CCO (centres undefined)	none (no result: D2 antag, D2 ag-2, D2 PAM-2)
COc1ccccc1CN(C)C(=O)CN1CCN(C(=O)c2cccs2)CC1	D2 ag-2 72 | D3 arrestin ag inactive | D2 ag-3 inconclusive
O=C(c1ccc2c(c1)OCO2)N1CCCC(c2ccccc2)C1 (centres undefined)	D2 antag 54.6 | D3 arrestin ag inactive | D2 ag-3 inactive
O=C(NCCCN1CCCC1)Nc1ccc(F)cc1	none
O=C(Cc1ccc(Cl)cc1)SCc1ccccc1	none | D3 arrestin ag inactive | D2 ag-3 inactive
Cc1ccc(S(=O)(=O)N2CCOCC2)cc1NC(=O)CNCC1CCCCC1	D2 antag 50, D2 ag-1 inconclusive, D2 ag-2 53 | D3 arrestin ag inconclusive | D2 ag-3 inconclusive
CC(C)(CO)NS(=O)(=O)c1ccc2c(c1)Cc1cc(S(=O)(=O)NC(C)(C)CO)ccc1-2	none | D3 arrestin ag inactive | D2 ag-3 inactive
CC(C)Oc1ccc(C(=O)NC2CCN(Cc3ccccc3)CC2)cc1	none
COc1ccccc1C(=O)COC(=O)CCN=C1NS(=O)(=O)c2ccccc21	none
Clc1ccc(CN2CCN(c3ccccc3)CC2)cn1	D2 antag 89.9, D2 ag-1 inconclusive, D2 ag-2 74.1 | D3 arrestin ag inconclusive | D2 ag-3 inconclusive
Cc1cc(C)nc(/N=C(\N)Nc2ccc(SC(F)F)cc2)n1	D2 ag-2 49.0 | D3 arrestin ag inactive | D2 ag-3 inactive
CCOc1ccc(/C=N/NC(=O)c2cc(-c3ccccc3)nc3ccccc23)cc1O	none (no result: D2 antag, D2 ag-2, D2 PAM-2) | D3 arrestin ag inactive | D2 ag-3 inactive
O=C(COc1ccc2oc(-c3ccccc3)cc(=O)c2c1)Nc1ccccc1	none | D3 arrestin ag inactive | D2 ag-3 inactive
O=C(Cc1c(F)cccc1Cl)NC1CCN(Cc2ccccc2)CC1	none (no result: D2 antag, D2 ag-2, D2 PAM-2)
COc1ccccc1N1CCN(C2CCN(C(=O)c3ccc(F)cc3)CC2)CC1	none | D3 arrestin ag inactive | D2 ag-3 inactive
O=C(NCc1n[nH]c(=O)c2ccccc12)C1CC(=O)N(c2ccc(Cl)cc2)C1 (centres undefined)	none | D3 arrestin ag inactive | D2 ag-3 inactive
COc1cc(-c2nc(Cn3nnc(C(=O)Nc4ccccc4C)c3C)c(C)o2)cc(OC)c1OC	none (no result: D2 PAM-1, D2 antag, D2 ag-1)
O=C(Nc1ccnn1C1CCN(Cc2cc3ccccc3[nH]2)CC1)C1CCOC1 (centres undefined)	D2 ag-2 42 (no result: D2 PAM-1, D2 ag-1) | D3 arrestin ag inactive | D2 ag-3 inactive
COc1ccc(CNC(=O)c2ccc3c(c2)N(Cc2c(F)cccc2Cl)C(=O)CS3)cc1	none (no result: D2 PAM-1, D2 antag, D2 ag-1)
COc1ccc(N2CCN(CCCNS(=O)(=O)c3ccc4c(c3)oc(=O)n4C)CC2)cc1	none | D3 arrestin ag inactive | D2 ag-3 inactive
Nc1nonc1-n1nnc(C(=O)N/N=C/c2cccs2)c1-c1ccc2c(c1)OCO2	none | D3 arrestin ag inactive | D2 ag-3 inactive
CNC(C)C(=O)NC(C(=O)N1CCCC1C(=O)NNc1ccccc1)C(C)C (centres undefined)	none | D3 arrestin ag inactive | D2 ag-3 inactive
COc1ccc(C(=O)NCN2CCN(c3ccccc3)CC2)cc1OC	D2 ag-2 64 | D3 arrestin ag inactive | D2 ag-3 inactive
CC1CCCN(C(=O)c2ccc3c(c2)OCO3)C1 (centres undefined)	none
COc1cc2c(cc1OC)C(COc1ccc(C(C)C)cc1)N(C(=O)c1ccc(S(=O)(=O)N3CCCC3)cc1)CC2 (centres undefined)	none (no result: D2 PAM-1, D2 antag, D2 ag-1)
Cn1c(=O)c2c(nc(NCc3ccccc3)n2Cc2ccccc2)n(C)c1=O	none (no result: D2 PAM-1, D2 antag, D2 ag-1, D2 ag-2)
CCOC(=O)Cn1c(=O)c2c(nc(N3CCOCC3)n2Cc2ccccc2)n(C)c1=O	none (no result: D2 PAM-1, D2 antag, D2 ag-1)
CCCN(CCC)CCNC(=O)CCC(=O)Nc1ccc2nc(N3CCN(C)CC3)cc(C)c2c1	none | D3 arrestin ag inactive | D2 ag-3 inactive
Cc1cc(C)cc(NC(=O)CSc2nc(=O)[nH]c3c2CCC3)c1	none (no result: D2 PAM-1, D2 antag, D2 ag-1)
COc1ccc(-c2cc(C(=O)NCCc3ccc(OC)c(OC)c3)c3ccccc3n2)cc1	none (no result: D2 PAM-1, D2 antag, D2 ag-1)
CCOC(=O)C1CCN(CC(O)COc2ccc(C(C)(C)CC)cc2)CC1 (centres undefined)	D2 antag 80, D2 ag-2 66 | D3 arrestin ag inactive | D2 ag-3 inconclusive
